Hits are enriched below; roughly 4.7% of the tested compounds scored in any of these assays.
DRV1 agonist: qHTS for Agonists of Human Resolvin D1 Receptor DRV1. Probable G-protein coupled receptor 32 (Homo sapiens), O75388. CHO-K1 GPR32 beta-arrestin PathHunter luminescence, 90 min; zero percent set by DMSO-only wells. activation, % at 76.9 µM. hit rate 2.5% among 48,000. AID 1346428, 2018;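 active = activation of at least 60% and not above a set upper limit, about 1 call in 100 departs from these limits; inconclusive = activation of 40% to 60%, or above that upper limit; inactive = activation under 40%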; also: 0% is about no effect
Target sequence (O75388 whole entry, looked up): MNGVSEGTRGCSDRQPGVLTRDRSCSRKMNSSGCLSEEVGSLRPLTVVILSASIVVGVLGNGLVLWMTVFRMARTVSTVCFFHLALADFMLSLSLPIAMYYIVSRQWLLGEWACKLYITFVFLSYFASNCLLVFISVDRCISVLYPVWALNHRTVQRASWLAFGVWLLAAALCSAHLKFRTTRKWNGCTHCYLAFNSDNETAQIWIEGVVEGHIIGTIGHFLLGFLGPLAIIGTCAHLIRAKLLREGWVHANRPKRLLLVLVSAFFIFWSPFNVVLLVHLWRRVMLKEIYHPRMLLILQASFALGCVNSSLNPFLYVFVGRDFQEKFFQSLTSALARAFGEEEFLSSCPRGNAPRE
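Readings come from a cell-based beta-arrestin complementation format: CHO-K1 GPR32 stable cells (2,500/well) treated 90 min with compounds, then beta-Gal substrate added for 1 h before chemiluminescence imaging.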
HTT promoter inh: Primary qHTS for Identification of Small Molecule Inhibitors of Huntingtin Promoter Activity. HEK293 HTT promoter firefly luciferase reporter, 24 h. Potency, µM (series often up to 57.5 µM), for inactives: at the highest dose activity change, negative = inhibition, usual class: inhibitors. hit rate 0.93% among 48,000. AID 1508623, 2021; also: potency is read from the fitted curve at half-maximal effect; nearly all actives have a fitted effect of over 50% in size
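Firefly luciferase signal from promoter-reporter HEK293 cells was scaled between vehicle (0%) and zero RLU (-100%). Compounds were tested at final concentrations of up to 57.5 uM over 24 h at 37 degrees C. PTC124 at 50 uM final served as control inhibitor.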
HTT-AS promoter: Primary qHTS for Identification of Small Molecule Activators of Huntingtin-Antisense Promoter Activity; HEK293 HTT-AS promoter firefly luciferase reporter, 24 h; response scale: percent change from vehicle, -100% = no light; hit rate 0.24% among 48,000; Potency, µM (doses to about 57.5 µM), inactives show top-dose activity change, positive = activation, actives largely listed as activators; AID 1508624, 2021; also: potency is read from the fitted curve at half-maximal effect; nearly all actives have a fitted effect of over 55% in size
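HEK293 luciferase promoter-reporter cells (2,500/well) plated 24 h, then compounds added at up to 57.5 uM final for 24 h at 37 °C. Firefly luminescence by Dual-Glo, normalized to vehicle (0%) and zero RLU (-100%).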
GALC G270D act: A Novel Cell-Based Assay to Identify Small Molecules for B -Galactocerebrosidase; Potency, µM (top dose mostly 57.5 µM), actives largely listed as activators; 145M-Twi-hGALC-G270D cells (Twitcher mouse brain line with human GALC G270D), HMU-beta-Gal fluorescence, 48 h; P54803; hit rate 0.1% among 45,000; AID 1159614, 2016; also: potency is read from the fitted curve at half-maximal effect; 0% is about no effect; nearly all actives have a fitted effect of over 65% in size
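Brain-derived Twitcher mouse 145M-Twi cells stably expressing human GALC-G270D or wild-type GALC, treated live, then residual GALC activity read by fluorescence of HMU-b-Gal substrate (0.1 mM final) in citrate-phosphate buffer pH 5.2 with sodium taurocholate. Signal increase indicates enhancement.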
FH mod: Identification of activators of human fumarate hydratase by quantitative high-throughput screening | Fumarate hydratase, mitochondrial (Homo sapiens), P07954 | FH coupled MDH/diaphorase resazurin fluorescence, 15 min | Potency, µM (titrated, usually from 79.9 µM), for the others: top-dose activity change, negative = inhibition, actives largely listed as inhibitors | hit rate 0.22% among 54,000 | AID 1347055, 2019; also: potency is read from the fitted curve at half-maximal effect; % is scaled to controls: 0 for no effect and ±100 for the full control effect; the screen sought activators but most active calls are inhibition curves; nearly all actives have a fitted effect of over 45% in size
NTMT1 inh: Primary qHTS for Inhibitors of N-terminal methyltransferase 1 (NTMT1): MTaseGlo Assay; NTMT1 MTase-Glo SAH luminescence, purified enzyme; Potency, µM (series often up to 114 µM), inactives show at the top dose activity change, negative = inhibition, actives largely listed as inhibitors; hit rate 2.5% among 59,000; AID 1645870, 2021;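 also: potency is read from the fitted curve at half-maximal effect; plate controls were DMSO vehicle for no effect and no enzyme for full effect; nearly all actives have a fitted effect of over 65% in size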
Target sequence (Q9BV86 whole entry, looked up): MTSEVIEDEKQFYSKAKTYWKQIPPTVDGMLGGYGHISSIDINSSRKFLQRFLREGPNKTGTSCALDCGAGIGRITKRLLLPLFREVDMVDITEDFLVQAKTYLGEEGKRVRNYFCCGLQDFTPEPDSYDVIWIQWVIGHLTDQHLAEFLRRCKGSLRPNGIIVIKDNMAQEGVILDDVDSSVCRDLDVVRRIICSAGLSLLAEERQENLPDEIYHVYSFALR
* marks the source's active call; other numbers are inactive results; i = inactive; ? = inconclusive; · = no result given; ! = repeats disagree; [ ] = another dose, or the depositor's remark. Unless noted, calls follow the shape of the dose curve; as a rule, active = well fitted curve in the direction sought with a large enough effect; inconclusive = small, poorly fitted or top-dose-only effect, or another doubt; inactive = no such curve, though single readings can be large; an effect the other way counts as inactive or inconclusive.

SMILES	DRV1 agonist	HTT promoter inh	HTT-AS promoter	GALC G270D act	FH mod	NTMT1 inh
Cc1cc(C)nc(NCc2ccc(O)c3ncccc23)c1	·	·	·	·	·	-4.0%
COc1ccc2c(c1)CCc1c(C(=O)Nc3c(C)nn(Cc4ccc(C)cc4)c3C)noc1-2	-0.7	22.4µM*	-46.9%	i	?	-21.2%
COc1ccc(C(=O)Nc2cc3cc(Cl)ccc3oc2=O)cc1OC	-23.3	12.3%	-5.9%	i	8.0%	-5.7%
CC(C)(CC(=O)OCC(=O)Nc1ccc(F)c(Cl)c1)CC1=NS(=O)(=O)c2ccccc2N1	114.9*	?	-38.7%	i	-9.0%	-20.1%
Cc1ccc(NC(=O)C2CCCN(c3nc4ccccc4s3)C2)c(C)c1 (stereo not given)	-3.6	-2.1%	16.0%	i	2.1%	-2.8%
CCOc1ccc(NS(=O)(=O)c2ccc3c(c2)NC(=O)CCS3)cc1	74.7*	?	-11.9%	i	-8.7%	-15.7%
COC(=O)c1ccc(OC(CO)C(O)c2ccc(O)c(OC)c2)c(OC)c1 (stereo not given)	·	·	·	·	-4.6%[53.3 µM]	4.9%[29.8 µM]
Cc1ccc(NS(=O)(=O)c2ccc3c(c2)CCCN3C(=O)C2CCC2)cc1Cl	-2.4	22.4µM*	-28.3%	i	?	-16.3%
Cc1ccc(C(=O)c2cn(Cc3c(F)cccc3Cl)c3nc(C)ccc3c2=O)cc1	82.2*	-15.8%	-22.7%	i	-9.3%	0.9%
CC(C)(CC(=O)OCC(=O)Nc1ccccc1F)CC1=NS(=O)(=O)c2ccccc2N1	111.6*	?	-30.7%	i	-8.5%	-6.8%
Cc1cccc(N2CCN(c3ncnc4onc(C)c34)CC2C)c1 (stereo not given)	?	12.6µM*	-93.2%	i	-40.7%	-5.6%
CCOc1ccccc1NC(=O)c1c(NCc2ccc(C)o2)sc2c1CCCCC2	-13.7	-5.6%	-12.1%	i	-14.5%	25.1µM*
COc1cccc(-c2cc(C(=O)Nc3ccn(Cc4ccc(C)cc4)n3)no2)c1	49.5	·	·	·	·	·
CC(=O)N[C@H]1[C@H](O[C@H]2CC[C@]3(C)C4CC=C5[C@@H]6CC(C)(C)CC[C@]6(C(=O)O)[C@H](O)C[C@@]5(C)[C@]4(C)CC[C@H]3C2(C)C)O[C@H](CO)[C@@H](O)[C@@H]1O (stereo not given in full)	·	·	·	·	-1.8%[20.6 µM]	28.7%[12.6 µM]
Cc1ccc2cc3cc(C(=O)N4CCN(c5cccc(C(F)(F)F)c5)CC4)sc3nc2c1	4.1	2.5%	0.6%	i	4.8%	13.0%
N#Cc1cccc(C#N)c1-c1nc2c3ccccc3c3cc(Cl)ccc3c2[nH]1	·	·	·	·	-20.4%	-19.9%[57.5 µM]
COc1cccc(C(=O)Nc2nc3nc(C)c(C)c(=O)n3[nH]2)c1	23.2	-11.3%	-13.8%	i	-7.5%	14.5%
COc1cc(C(=O)NC2CCN(C)CC2)ccc1Nc1ncc2c(n1)N(C1CCCC1)CCC(=O)N2C(C)C	·	-13.8%	-24.4%	·	23.1%[53.3 µM]	22.4µM*
CN(Cc1ccccc1)C(=O)C1CCN(Cc2cccc3ccccc23)CC1	·	·	·	·	·	-2.8%
O=C(Nc1ccc(-c2cn3cccnc3n2)cc1)c1cc(Br)ccc1Cl	83.5*	-1.6%	-15.5%	i	0.0%	0.5%
COc1ccc(Cl)cc1NS(=O)(=O)c1ccc2c(c1)NC(=O)CC(=O)N2	-5.1	-3.1%	-2.2%	i	-1.1%	1.3%
COc1cc(O)c([C@H](CC(=O)N2CC(C)CC(C)C2)c2ccc3c(c2)OCO3)c(OC)c1 (stereo not given in full)	·	·	·	·	·	6.4%
C=CC(C)(O)CC/C=C(\C)C(=O)O[C@@H]1[C@@H](O)[C@H](OC(C)(C=C)CC/C=C(\C)C(=O)O)O[C@H](CO)[C@H]1OC(=O)/C(C)=C/CCC(C)(O)C=C (stereo not given in full)	·	·	·	·	8.5%[20.6 µM]	-12.0%[12.6 µM]
COc1cccc(NC(=O)Cn2c(=O)n(Cc3ccco3)c(=O)c3cc(OC)c(OC)cc32)c1	74.0*	-13.6%	-25.3%	i	-0.4%	-2.9%
Cc1ccc(OCCn2c(CCNC(=O)c3cccc(Cl)c3)nc3ccccc32)cc1	·	·	·	·	·	5.9%
SMILES	DRV1 agonist	HTT promoter inh	HTT-AS promoter	GALC G270D act	FH mod	NTMT1 inh
Cc1cc(C)c2c(c1)[C@@H](N(Cc1cc(C(F)(F)F)cc(C(F)(F)F)c1)c1nnn(C)n1)CCCN2CC1CCC(C(=O)O)CC1 (stereo not given in full)	·	·	·	·	·	4.6%
COc1ccc(NS(=O)(=O)c2ccc3c(c2)CCCN3C(=O)C2CCC2)cc1OC	?	1.78µM*	-29.3%	i	-15.2%	-16.3%
COc1cc(-c2cc(-c3ccc(N4CCNCC4)cc3)cnc2C)cc(OC)c1OC	·	·	·	·	-7.1%	-6.1%[57.5 µM]
O=C(CSc1nnc(-c2ccccc2Br)n1-c1ccccc1)c1ccc(F)cc1	60.2*	-38.0%	-29.1%	i	-16.2%	-18.1%
Cc1cc(C)c(NC(=O)N(Cc2ccc3c(c2)Cc2ccccc2-3)C2CCCCCC2)c(C)c1	·	·	·	·	-0.6%	4.3%[57.5 µM]
O=C1C[C@@H](c2ccc(O)cc2)Oc2cc(O)ccc21	·	·	·	·	-2.1%	-1.2%[57.5 µM]
CONC(=O)Nc1ccc(-c2sc3c(c2CN(C)C)c(=O)n(-c2ccc(OC)nn2)c(=O)n3Cc2c(F)cccc2F)cc1	·	·	·	·	·	-3.4%
N#Cc1ccnc(N2C(=O)CC[C@H]2C(=O)N(c2cncc(F)c2)C(C(=O)NC2CC(F)(F)C2)c2ccccc2Cl)c1 (stereo not given in full)	·	·	·	·	·	6.2%
COc1ccc(OC)c(-c2cc(C(=O)Nc3c(C)nn(Cc4ccc(C)cc4)c3C)no2)c1	9.7	·	·	·	·	·
COc1ccc(NS(=O)(=O)c2cc(Br)cc3c2N(C(=O)C2CC2)CC3)cc1OC	16.7	5.62µM*	-43.9%	i	4.0%	?
O=C1CCc2ccc(OCCCCN3CCN(c4cccc(Cl)c4Cl)CC3)cc2N1	89.7*	-8.5%	-9.8%	i	4.8%[53.3 µM]	8.8%
CC(=O)c1ccc(NS(=O)(=O)c2ccc3c(c2)NC(=O)CCS3)cc1	-9.9	-10.5%	-19.4%	i	0.1%	10.8%
O=c1ccc2ccc(OCCCCN3CCN(c4cccc5sccc45)CC3)cc2[nH]1	·	·	·	·	5.4%	?
CC(C)c1ccccc1-c1nc(NCc2ccc(-c3cccnc3)cc2)c2cccn2n1	·	·	·	·	·	9.0%
